Data published in PubChem BioAssay (EPA / NIEHS).
Where “and” joins values, the source holds several entries; their conditions need not be identical. Identical values can stand only once. A structure can be active in one record and inactive in another. Calls of active or inactive are those of the source. The calls were made as follows: active = hit-call score of the fitted dose curve at least 0.9, where 1 is the maximum; inactive = score below 0.9.

How the values were obtained:
[1] = BSK_3C_TissueFactor: BioMAP Diversity Plus: 3C Assay for Tissue Factor Biomarker Activity (AID 2282997); conditions: BioMAP 3C HUVEC, tissue factor biomarker readout; actives raise or lower the signal
Outline: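 Values derive from bidirectional curve fitting against DMSO of Tissue Factor ELISA signals, taken 24 h after dosing primary human umbilical vein endothelial cells.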

[2] = BSK_3C_VCAM1: BioMAP Diversity Plus: 3C Assay for Vascular cell adhesion molecule 1 (VCAM1) Biomarker Activity (AID 2282999); conditions: BioMAP 3C HUVEC, VCAM1 ELISA, cytokine-stimulated; actives raise or lower the signal
Outline: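 Human umbilical vein endothelial cells were dosed with compound for 24 h, after which cell-surface VCAM-1 was quantified by ELISA. Bidirectional curve fitting used DMSO as negative control and activity baseline.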

[3] = BSK_3C_Proliferation: Cell Proliferation Assessment in the BioMAP Diversity Plus: 3C Assay (AID 2283006); conditions: primary human endothelial cells (HUVEC);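 as to AC50: potency may reflect either rise or fall in cell number versus DMSO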
Outline: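 Human umbilical vein endothelial cells were grown sub-confluent and exposed to chemical for 48 h, then fixed with 10% TCA and stained with 0.1% sulforhodamine B; absorbance at 560 nm gave relative cell number, fitted bidirectionally against DMSO baseline.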

[4] = read-out: E-selectin (Homo sapiens) (UniProt P16581); assay: BSK_3C_Eselectin: BioMAP Diversity Plus: 3C Assay for Eselectin Biomarker Activity (AID 2283015); conditions: primary human endothelial cells (HUVEC); actives raise or lower the signal
Outline: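 Human vascular endothelium from umbilical vein is exposed to test chemicals for 24 h. E-selectin levels are read by ELISA and compared with DMSO controls.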

[5] = read-out: Interleukin-1 alpha (IL1a), IL1A (gene 3552); assay: BSK_BE3C_IL1a: BioMAP Diversity Plus: BE3C Assay for Interleukin-1 alpha (IL1a) Biomarker Activity (AID 2283016); conditions: primary human bronchial epithelial cells; actives raise or lower the signal
Outline: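 Human primary bronchial epithelial cells (BE3C system) were dosed with compound and IL-1a measured by ELISA 24 h later. Activity was fitted bidirectionally against DMSO baseline; cytotoxicity was tracked in parallel cultures by SRB total-protein staining.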

[6] = read-out: Human Leukocyte Antigen - DR isotype (HLADR), HLA-DRA (gene 3122); assay: BSK_3C_HLADR: BioMAP Diversity Plus: 3C Assay for Human Leukocyte Antigen - DR isotype (HLADR) Biomarker Activity (AID 2283019); conditions: primary human endothelial cells (HUVEC); actives raise or lower the signal
Outline: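 Endothelial cells from human umbilical vein are treated with test chemical; after 24 h, HLA-DR levels are measured by ELISA. Data are fitted in both directions using DMSO as the baseline.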

[7] = read-out: Urokinase-type plasminogen activator receptor (uPAR), PLAUR (gene 5329); assay: BSK_4H_uPAR: BioMAP Diversity Plus: 4H Assay for Urokinase-type plasminogen activator receptor (uPAR) Biomarker Activity (AID 2283030); conditions: primary human endothelial cells (HUVEC); actives raise or lower the signal
Outline: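 Chemicals are dosed onto human vascular endothelial primary cells (umbilical vein). After 24 h, uPAR is read by ELISA. Gain or loss of signal is fitted relative to DMSO.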

[8] = read-out: Plasminogen activator inhibitor-1 (PAI1), SERPINE1 (gene 5054); assay: BSK_BE3C_PAI1: BioMAP Diversity Plus: BE3C Assay for Plasminogen activator inhibitor-1 (PAI1) Biomarker Activity (AID 2283037); conditions: primary human bronchial epithelial cells; actives raise or lower the signal
Outline: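 Human primary bronchial epithelial cells were exposed to chemical for 24 h, then PAI-1 was quantified by ELISA. Activity was fitted bidirectionally relative to the DMSO negative control baseline.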

[9] = read-out: Human Leukocyte Antigen - DR isotype (HLADR), HLA-DRA (gene 3122); assay: BSK_CASM3C_HLADR: BioMAP Diversity Plus: CASM3C Assay for Human Leukocyte Antigen - DR isotype (HLADR) Biomarker Activity (AID 2283043); conditions: primary human coronary artery smooth muscle cells; actives raise or lower the signal;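 also: cell-surface HLA-DR protein level quantified by ELISA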
[10] = read-out: Thrombomodulin, THBD (gene 7056); assay: BSK_CASM3C_Thrombomodulin: BioMAP Diversity Plus: CASM3C Assay for Thrombomodulin Biomarker Activity (AID 2283051); conditions: primary human coronary artery smooth muscle cells; actives raise or lower the signal;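 also: thrombomodulin protein level measured by ELISA 24 h after dosing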
[11] = read-out: Vascular cell adhesion molecule 1 (VCAM1), VCAM1 (gene 7412); assay: BSK_CASM3C_VCAM1: BioMAP Diversity Plus: CASM3C Assay for Vascular cell adhesion molecule 1 (VCAM1) Biomarker Activity (AID 2283055); conditions: primary human coronary artery smooth muscle cells; actives raise or lower the signal;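 also: VCAM-1 protein level quantified by ELISA on the cells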
[12] = read-out: TIMP metallopeptidase inhibitor 2 (TIMP2), TIMP2 (gene 7077); assay: BSK_KF3CT_TIMP2: BioMAP Diversity Plus: KF3CT Assay for TIMP metallopeptidase inhibitor 2 (TIMP2) Biomarker Activity (AID 2283071); conditions: primary human keratinocytes with fibroblasts; actives raise or lower the signal
Outline: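 Human primary keratinocyte/foreskin fibroblast co-culture dosed with chemical and sampled at 24 h. TIMP-2 levels quantified by ELISA; bidirectional fitting against DMSO negative control as baseline.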

[13] = read-out: Interleukin-1 alpha (IL1a), IL1A (gene 3552); assay: BSK_LPS_IL1a: BioMAP Diversity Plus: LPS Assay for Interleukin-1 alpha (IL1a) Biomarker Activity (AID 2283080); conditions: primary human HUVEC with PBMC; actives raise or lower the signal
Outline: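 Measured: IL-1 alpha via ELISA at 24 h in LPS-activated human umbilical vein endothelium–PBMC co-culture. Baseline: DMSO, bidirectional fitting.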

[14] = BSK_LPS_PGE2: BioMAP Diversity Plus: LPS Assay for Prostaglandin E2 (PGE2) Biomarker Activity (AID 2283082); conditions: primary human HUVEC with PBMC; actives raise or lower the signal;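 as to AC50: secreted prostaglandin E2 measured by ELISA in LPS-stimulated co-culture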
Outline: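 HUVEC plus PBMC co-culture stimulated with LPS; secreted PGE2 quantified by ELISA 24 h after chemical dosing. Activity fitted bidirectionally against DMSO as negative control and baseline; parallel SRB total-protein staining served as cytotoxicity check.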

CD38, CD38 (gene 952) = assay: BSK_SAg_CD38: BioMAP Diversity Plus: SAg Assay for CD38 Biomarker Activity (AID 2283087); conditions: primary human HUVEC with PBMC; actives raise or lower the signal
Outline: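 Fluorescence ELISA of cell-surface CD38 served as the read-out, with either increase or decrease fitted against DMSO controls. Cells were a human umbilical vein endothelium plus PBMC co-culture under SEB/TSST-1 stimulation, measured 24 h after dosing.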

CD69, CD69 (gene 969) = assay: BSK_SAg_CD69: BioMAP Diversity Plus: SAg Assay for CD69 Biomarker Activity (AID 2283089); conditions: primary human HUVEC with PBMC; actives raise or lower the signal;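 as to AC50: cell surface CD69 protein quantified by ELISA with fluorescence detection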
Outline: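 Endothelial/PBMC co-culture; chemical added; 24 h incubation; CD69 ELISA with fluorescence detection; bidirectional fit vs DMSO.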

[15] = read-out: E-selectin (Homo sapiens) (UniProt P16581); assay: BSK_SAg_Eselectin: BioMAP Diversity Plus: SAg Assay for Eselectin Biomarker Activity (AID 2283091); conditions: primary human HUVEC with PBMC; actives raise or lower the signal
Outline: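 Primary human endothelial cells and peripheral blood mononuclear cells were co-cultured and exposed to chemical for 24 hours. E-selectin levels were then quantified by ELISA, with bidirectional curve fitting normalised to DMSO controls.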

[16] = CCTE_Harrill_HTTr_Viability_MCF7: CCTE's 6-hour Cell Viability Assessment for the High-Throughput Transcriptomics (HTTr) Platform, in MCF-7 cells cultured in DMEM + 10% fetal bovine serum, Harrill Lab (AID 2284010)
Outline: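 Membrane integrity was scored by high-content imaging of propidium iodide dye exclusion after a 6 h exposure across an eight-point dilution series. Data were fitted bidirectionally relative to DMSO as negative control and baseline.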

[17] = CCTE_Harrill_HTTr_Apoptosis_MCF7: CCTE's 6-hour Apoptosis Assessment for the High-Throughput Transcriptomics (HTTr) Platform, in MCF-7 cells cultured in DMEM + 10% fetal bovine serum, Harrill Lab (AID 2284011)
Outline: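 Cells are dosed with test chemicals at eight concentrations and imaged 6 hours later for caspase-3/7 activity using a green fluorogenic detection reagent. Activity is fitted in both directions against DMSO controls.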

Measured: AC50

Sequence of E-selectin (Homo sapiens) (P16581 whole entry, looked up): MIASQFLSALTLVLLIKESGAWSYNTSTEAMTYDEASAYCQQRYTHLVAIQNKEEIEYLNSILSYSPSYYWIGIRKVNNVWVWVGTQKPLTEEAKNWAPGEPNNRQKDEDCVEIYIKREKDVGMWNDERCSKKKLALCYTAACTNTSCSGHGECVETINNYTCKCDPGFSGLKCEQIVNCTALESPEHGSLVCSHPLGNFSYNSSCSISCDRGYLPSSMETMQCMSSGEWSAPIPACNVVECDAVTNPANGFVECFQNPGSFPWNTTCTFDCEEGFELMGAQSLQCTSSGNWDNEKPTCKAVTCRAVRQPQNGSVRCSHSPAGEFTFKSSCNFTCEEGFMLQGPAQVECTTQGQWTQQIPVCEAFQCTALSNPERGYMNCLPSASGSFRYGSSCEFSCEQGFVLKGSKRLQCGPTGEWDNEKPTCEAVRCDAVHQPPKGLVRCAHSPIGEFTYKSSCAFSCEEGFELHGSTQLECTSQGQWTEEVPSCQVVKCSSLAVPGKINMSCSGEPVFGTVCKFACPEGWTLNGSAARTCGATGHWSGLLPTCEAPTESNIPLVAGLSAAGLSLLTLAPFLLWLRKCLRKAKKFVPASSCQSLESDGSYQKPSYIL

Oc1cc(Cl)ccc1Cl
inactive: all assays above

CC1(C)[C@H](C(=O)O[C@H](C#N)c2cccc(Oc3ccccc3)c2)[C@@H]1C=C(Br)Br
inactive: [1] | [2] | [3] | [4] | [5] | [6] | [7] | [8] | [9] | [10] | [11] | [12] | [13] | CD38, CD38 (gene 952) | CD69, CD69 (gene 969) | [15] | [16] | [17]
active: [7] 5.23 µM | [9] 11.1 µM | [10] 8.23 µM | [11] 3.97 µM | [12] 0.298 µM | [14] 1.67 µM and 92.9 nM | CD38, CD38 (gene 952) 2.42 µM | CD69, CD69 (gene 969) 2.07 µM | [15] 1.52 µM

CC(C)(c1cc(Cl)c(O)c(Cl)c1)c1cc(Cl)c(O)c(Cl)c1
inactive: [8] | [10]
active: [1] 24.2 µM | [2] 13.4 µM | [3] 15.2 µM | [4] 12 µM | [5] 5.29 µM | [6] 10.2 µM | [7] 30.2 µM | [9] 27.9 µM | [11] 20 µM | [12] 5.51 µM | [13] 31.5 µM | [14] 22.9 µM | CD38, CD38 (gene 952) 26.6 µM | CD69, CD69 (gene 969) 26.3 µM | [15] 23.5 µM

C=CC(=O)OCC(CC)CCCC (configuration not stated)
active: [1] 28.9 µM | [2] 20 µM | [3] 27.6 µM | [6] 31.9 µM | [11] 20 µM
inactive: all other assays above
